From PubChem BioAssay (NCI)
About 83,000 compounds went through this panel and 20% of them were active in at least one assay; those are over-represented in the sample as a whole.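 Method: cells in 96-well plates; compound added at one concentration; 48 h incubation; percent growth measured; values under 10 scored active.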 A number with no mark means an inactive call. The source made the active and inactive calls.

Experiments:
Experiment in all cases: NCI-60 one-dose screen, 48 h (100 = growth as untreated, 0 = no growth, -100 = all killed)
NCI-H226 lung = conditions: 10 µM
NCI-H322M lung = conditions: 10 µM unless noted
HOP-62 NSCLC = conditions: 10 µM unless noted
NCI-H460 lung = conditions: 10 µM unless noted
HOP-92 NSCLC = conditions: 10 µM unless noted
A549/ATCC NSCLC = conditions: 10 µM unless noted
786-0 renal = conditions: 10 µM unless noted
NCI-H522 lung = conditions: 10 µM
COLO 205 colon = conditions: 10 µM unless noted

Compound | growth (NCI-H226 lung) | growth (NCI-H322M lung) | growth (HOP-62 NSCLC) | growth (NCI-H460 lung) | growth (HOP-92 NSCLC) | growth (A549/ATCC NSCLC) | growth (786-0 renal) | growth (NCI-H522 lung) | growth (COLO 205 colon)
CN1CCc2c(Sc3ccc(C(=O)NO)cc3)c3ccccc3n2C1 | 62.1% | 67.8% | 66.8% | 40.3% | 52.6% | 52.1% | 75.3% |  | 
COc1ccc(-c2nc3sc(C)cn3c2/C=C/C(=O)c2cc(OC)c(OC)c(OC)c2)cc1 | 76.9% | 76.1% | 90.1% | 50.5% | 46.2% |  | 48.2% | 37.8% | 67.9%
Cc1ccc(C(=O)Nc2ccccc2N)cc1 | 74.5% | 71.6% | 92.2% | 66% |  | 90.8% | 75.4% | 70% | 94.6%
COc1cccc(C2C3=C(COC3=O)N(CCO)c3cc4c(cc32)OCO4)c1 (stereo not drawn) | 51.6% | 48.9% | 30.4% | 12.3% | 65.7% | 25.9% | 18.5% | -39.4% (active) | -27.1% (active)
COc1cc(C2=NN(c3ccc(S(N)(=O)=O)cc3)C(c3ccc(Cl)cc3)C2)cc(OC)c1OC (stereo not drawn) | 55.6% | 66.9% | 60.6% | 25.8% | 23.3% | 26.2% | 66.5% | 44.9% | 48.5%
COc1cc2nc(N3CCC[C@H](NC4=CC(=O)c5ccccc5C4=O)C3)nc(N)c2cc1OC | 107% | -72.2% (active) | 64% | -65.7% (active) | 75.8% | -80.6% (active) | -92.7% (active) | 74.4% | -79.6% (active)
C[C@@H](Oc1cc(-c2cnn(C3CC4(CCNCC4)C3)c2)cnc1N)c1c(F)ccc(Cl)c1Cl | 65.5% | 44.4% | 28.4% | -11.7% (active) | -18.8% (active) | -14.4% (active) | -2.08% (active) | -0.334% (active) | -8.9% (active)
OC[C@@H](O)[C@@H](O)CO | 98.6% | 105% | 126% | 107% | 101% | 104% | 104% | 96.6% | 111%
C=CC(=O)N1CC2(CC(n3nc(-c4ccc(Oc5ccccc5)cc4)c4c(N)ncnc43)C2)C1 | 15.8% | 31.1% | 35.7% | 40.5% | 20% | 39.2% | 35.5% |  | 
Cc1ccc(C)c2c1sc1nc3nc4sc5ccccc5n4c(=N)c3c(=O)n12 | 115% | 120% | 97.3% | 95.5% | 72.3% | 111% | 100% | 116% | 109%
Cc1nc(NN)c([N+](=O)[O-])c(NN)n1 | 106% | 110% | 110% | 103% | 102% | 100% | 104% | 108% | 118%
O=C1c2cc(S(=O)(=O)O)ccc2C(=O)c2c1cccc2[N+](=O)[O-] | 111% | 111% | 117% | 115% | 110% | 98.6% | 101% | 96.6% | 108%
COc1ccc(/C=C2\CN(Cc3cn(CCCNc4ccnc5cc(Cl)ccc45)nn3)C/C(=C\c3ccc(OC)c(OC)c3)C2=O)cc1OC | -52.4% (active) | 22.7% | -1.63% (active) | -5.13% (active) | 25.5% | 5.33% (active) | -1.83% (active) | 0.468% (active) | 1.93% (active)
COc1ccc(-c2nc(Nc3ccc(F)cc3)nc(Nc3ccc4c(c3)nc(C)n4Cc3ccccc3)n2)cc1 | 66.6% | 82.4% | 53.3% | 30.3% | 39.7% | 32% | 46.7% | 55.4% | 28.2%
O=C(COc1cccc(/C=C2\COc3ccccc3C2=O)c1)c1ccccc1 | 68.7% | 95.3% | 98% | 104% | 91.5% |  | 88.8% | -41.9% (active) | 102%
N#Cc1c(O)c2c(c(O)c1C#N)C(=O)c1ccccc1C2=O | 87.8% | 38.4% | 59.8% | 22.7% | 88.5% | 27.3% | 90.9% | -5.65% (active) | -4.03% (active)
Cc1nc2cc(Nc3nc(Nc4ccc(F)cc4)nc(-c4ccc(Cl)cc4)n3)ccc2n1Cc1ccccc1 | 86.5% | 94% | 80.6% | 71.1% | 35.1% | 57.4% | 91% | 82.8% | 61.8%
Cc1nc(NC(=O)COc2cccc(/C=C3\COc4ccccc4C3=O)c2)sc1C | 83.2% | 58.6% | 71.9% | 9.93% (active) | -20.3% (active) |  | 72.1% | -49.6% (active) | 16.6%
O=[N+]([O-])c1ccc(O)c2ncccc12 | 81.1% | 31.6% | 50.9% | 23.2% | 67.4% | 46.6% | 66.5% | 51.6% | 80.5%
COc1cc(/C=C/c2cc(/C=C/c3ccc(O)c(OC)c3)n(-c3ccccc3)n2)ccc1O | -8.19% (active) | -3.64% (active) | -67.7% (active) | 0.0675% (active) |  | 8.4% (active) | -76.7% (active) | -30.2% (active) | -84.1% (active)
O=C(O)C[C@H](O)C[C@H](O)/C=C/c1c(C2CC2)nc2ccccc2c1-c1ccc(F)cc1 | 65.6% | 58.1% | 84.9% | 94.4% | -12% (active) | 105% | 91.9% | 53.7% | 102%
NC(=O)c1cc(I)ccc1NC(=O)COc1ccc(Cl)cc1Cl | 103% | 98.5% | 87.2% | 103% |  | 90.4% | 89.9% | 75.7% | 101%
O=C(COc1ccc(/C=C2\CSc3ccccc3C2=O)cc1)c1ccc(Cl)cc1 | 97.9% | 111% | 94.4% | 115% | 122% | 101% | 105% | 99.4% | 103%
COc1cc(C(F)(F)F)ccc1-c1cc(-c2ccc(F)cc2)n[nH]1 | 81.1% | 90.6% | 97.8% | 91.6% | 96.1% | 64.9% | 99.9% |  | 
COc1cccc(C2C3=C(COC3=O)N(CCO)c3cc4c(cc32)CCC4)c1 (stereo not drawn) | 13.4% | 30.3% | 19.2% | 1.42% (active) | 48.2% | 12.1% | 0.563% (active) | -50.4% (active) | -78.5% (active)
COc1ccc(/C=C2\CN(Cc3cn(CCCNc4ccnc5cc(Cl)ccc45)nn3)C/C(=C\c3ccc(OC)cc3)C2=O)cc1 | 96.7% | 80.1% | 63.6% | 86.3% | 53.8% | 65.7% | 76.3% | 87.9% | 81.6%
O=C(CCCCCCC(=O)Nc1ccc2c(c1)/C(=C/c1ccc[nH]1)C(=O)N2)NO | 27.6% | 15.1% | 14% | 25.8% | -19.7% (active) | 34.9% | 26.2% | 14.8% | -58.6% (active)
Cc1nc2cc(Nc3nc(NCCN)nc(Nc4ccc(F)cc4)n3)ccc2n1Cc1ccccc1 | 95.4% | 99.7% | 79.1% | 82.6% | 48.5% | 83.9% | 82.4% | 85.9% | 82%
Cn1cc(C(=O)NCCC(=N)N)cc1NC(=O)CN=C(N)N | 90.7% | 106% | 85.9% | 107% | 89.5% | 99.2% | 85.4% | 87.5% | 103%
Cc1nc2cc(Nc3nc(NCCO)nc(Nc4ccc(F)cc4)n3)ccc2n1Cc1ccccc1 | 91.6% | 98.9% | 94% | 83.5% | 49.9% | 74.1% | 94.7% | 85.6% | 94.5%
